Measured potencies and affinities stand elsewhere.
Each compound was assayed on Escherichia coli. Details: Concentration 20 uM; ASSAY_TEST Inhibition of Bacterial Growth; detection method Absorption (OD600); MEDIA CAMHB; plate type 384well; NBS; CORNING #3640; time 18 hr.

Row | SMILES | Inhibition
1 | Nc1ncnc2c1c(-c1cnc3ccccc3c1)nn2CC1CCNCC1 | -4.76%
2 | Cc1ccc2nc(C)c(-c3ccn(Cc4ccccc4)n3)n2c1 | 10.25%
3 | Cc1cc(C)cc(COc2ccc3c(C)c(CCC(=O)O)c(=O)oc3c2C)c1 | 4.13%
4 | Cc1nn(C)cc1C(C)Nc1nncc(-c2ccc(C(F)(F)F)cc2)n1 (stereo unspecified) | 3.9%
5 | O=C(Nc1ccc(F)c(-c2nc3cc(-c4ccccc4)cnc3[nH]2)c1)N1CCCC1 | -0.3%
6 | COc1ccc(N(CCc2cccc(C)n2)C(=O)C2CCCCC2)cc1 | 3.67%
7 | CC(C)=CCC/C(C)=C\CNCCNC1C2CC3CC(C2)CC1C3 (stereo unspecified) | 10.47%
8 | Cc1ccc2[nH]c3c(NCCN(C)C)ncnc3c2c1 | 7.48%
9 | c1ccc(Oc2ccc(-c3cc(CN4CCOCC4)[nH]n3)cc2)cc1 | 2.47%
10 | CNC(=O)c1cc(S(=O)(=O)N2CCN(c3ccccn3)CC2)cs1 | -1.66%
11 | CN1CCN(c2cc(-c3ccc(F)cc3)nc(-c3ccncc3)n2)CC1 | -5.05%
12 | CCOC(=O)c1c(NC(=O)c2c(F)c(F)c(F)c(F)c2F)sc(C(N)=O)c1C | 12.47%
13 | Cc1ccc(S(=O)(=O)n2cc(-c3ccnc(N)c3)c3cc(Br)cnc32)cc1 | -3.65%
14 | CCCn1nnc(NC(=O)COc2ccc(C3CCCCC3)cc2)n1 | -2.31%
15 | COc1ccc(C(=N)N)cc1-c1cn(-c2ccc(C(=N)N)cc2)nn1.Cl.Cl | 2.37%
16 | CCC(=O)Nc1ccccc1C(=O)Nc1ccccn1 | 10.48%
17 | CC(C)(C)C(=O)N(CCCCCCN1C[C@H](O)[C@@H](O)[C@H](O)[C@H]1CO)C1CCCCCC1 | 4.68%
18 | Cl.NCC(c1cccs1)S(=O)(=O)c1ccccc1 (stereo unspecified) | -0.69%

Row | SMILES | Inhibition
19 | O=C(NCc1ccoc1)N1CCN(Cc2ccc3c(c2)OCO3)CC1 | 3.25%
20 | Clc1ccc(CCNc2cc(-c3ccccc3)nc3ncnn23)cc1 | 4.96%
21 | C[C@H](c1ccc2c(c1)CCCC2)N(C)c1ncc2c(N)nc(N)nc2n1 | 11.2%
22 | O=C(NCCc1ccn(-c2ccccc2)n1)C1CCCCC1 | 2.39%
23 | CCCS(=O)(=O)N1CCC(CO)(Cc2ccccc2C(F)(F)F)CC1 | -1.16%
24 | CC(C)n1ncc2c(C(=O)NCC(c3cccs3)N3CCOCC3)cc(-c3ccccc3)nc21 (stereo unspecified) | 3.42%
25 | Cc1cc(C)c2cc(C(=O)NC3CCCCCCC3)[nH]c2c1 | 7.15%
26 | Cc1ccc(-c2nc(CN(Cc3ccccn3)C(C)C)cs2)o1 | 8.22%
27 | COc1ccc(-c2cnc3ccc(NCc4ccc(S(N)(=O)=O)cc4)nn23)cn1 | 10.16%
28 | Cc1ccc2nc(Cl)c(CNCc3cccs3)cc2c1 | -1.94%
29 | c1ccc(Oc2ccc(-c3cncc(-c4ccc5[nH]ccc5c4)n3)cc2)cc1 | 11.21%
30 | CNc1cc(C)nc(C2CN(C(=O)c3n[nH]c4ccccc34)CCO2)c1 (stereo unspecified) | 10.11%
31 | COc1cc(OC)cc(C(=O)NCC2Cc3cc(Cl)cc(-c4ccncc4)c3O2)c1 (stereo unspecified) | 10.63%
32 | O=C(NCc1ccco1)N1CCN(Cc2ccc(Cl)s2)CC1 | -3.38%
33 | CCOC(=O)c1noc(N)c1-c1ccccc1 | 11.39%
34 | O=C(Nc1nc(-c2ccccn2)cs1)c1cncn1-c1ccccc1 | 5.73%
35 | COc1cccc(OC)c1C(=O)Nc1ccc(Cl)c(-c2nc3ccccc3s2)c1 | -2.89%
36 | Cc1cc(O)nc(-n2nc(C)cc2C)n1 | 6.91%

From ChEMBL document CHEMBL4513149, “CO-ADD screening of MMV (CH) - MMV compounds” (2021)
